Of roughly 7,900 targets only a part is listed; those with a hit were picked by preference. About 0.6% of all pairs of compound and target were hits. A number with no mark means an inactive call.
compound: c1cn2cc(-c3ccc4cn[nH]c4c3)nc(Nc3ccc(N4CCOCC4)cc3)c2n1 [entospletinib]; experiment: log2 fold change, soluble protein after heating vs DMSO (PISA); higher = thermal stabilisation; K562 cells, 10 uM, 30 min; active = over 0.2 and 3.5 SD of the protein, either way, in both replicates (recomputed)
Procedure, shortened: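 K562 cells at 2×10^6 cells/mL were treated with 10 μM compound for 30 min. Aliquots were heated for 3 min across 48°C-58°C, pooled, and extracted in PBS with 0.5% NP-40 at 4°C; soluble protein was the supernatant after 21,000xg for 90 min. Soluble protein was quantified by TMTpro 16plex LC-MS/MS with channel sums equalised, and reported as log2 fold change in thermal stability against DMSO controls, with values from duplicates.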

Sequence of UniProt P06400 (P06400 whole entry, looked up): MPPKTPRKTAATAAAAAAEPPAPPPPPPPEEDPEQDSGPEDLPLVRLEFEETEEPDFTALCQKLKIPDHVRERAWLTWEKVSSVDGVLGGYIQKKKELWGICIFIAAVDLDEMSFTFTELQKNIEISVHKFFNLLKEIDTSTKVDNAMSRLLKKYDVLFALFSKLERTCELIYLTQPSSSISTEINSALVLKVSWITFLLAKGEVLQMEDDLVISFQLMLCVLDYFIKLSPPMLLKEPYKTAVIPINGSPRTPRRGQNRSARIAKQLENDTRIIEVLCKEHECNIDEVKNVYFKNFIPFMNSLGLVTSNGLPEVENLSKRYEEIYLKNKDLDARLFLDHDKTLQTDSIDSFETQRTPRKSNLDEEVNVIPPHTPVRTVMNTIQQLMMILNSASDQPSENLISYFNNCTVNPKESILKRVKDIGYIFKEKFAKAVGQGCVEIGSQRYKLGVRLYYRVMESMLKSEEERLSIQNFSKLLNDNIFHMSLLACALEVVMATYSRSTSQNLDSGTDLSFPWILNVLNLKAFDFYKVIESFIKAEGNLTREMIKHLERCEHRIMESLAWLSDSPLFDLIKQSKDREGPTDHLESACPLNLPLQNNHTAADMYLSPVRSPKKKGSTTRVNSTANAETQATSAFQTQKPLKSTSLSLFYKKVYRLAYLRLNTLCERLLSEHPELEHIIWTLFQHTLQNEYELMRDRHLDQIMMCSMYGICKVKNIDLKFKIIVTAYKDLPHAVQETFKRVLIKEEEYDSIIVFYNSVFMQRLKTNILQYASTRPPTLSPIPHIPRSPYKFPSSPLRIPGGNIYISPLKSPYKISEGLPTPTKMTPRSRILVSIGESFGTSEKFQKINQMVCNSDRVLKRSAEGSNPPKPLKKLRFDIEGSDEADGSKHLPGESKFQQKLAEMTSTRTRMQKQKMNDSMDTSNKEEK
Sequence of UniProt Q8NEM2 (Q8NEM2 whole entry, looked up): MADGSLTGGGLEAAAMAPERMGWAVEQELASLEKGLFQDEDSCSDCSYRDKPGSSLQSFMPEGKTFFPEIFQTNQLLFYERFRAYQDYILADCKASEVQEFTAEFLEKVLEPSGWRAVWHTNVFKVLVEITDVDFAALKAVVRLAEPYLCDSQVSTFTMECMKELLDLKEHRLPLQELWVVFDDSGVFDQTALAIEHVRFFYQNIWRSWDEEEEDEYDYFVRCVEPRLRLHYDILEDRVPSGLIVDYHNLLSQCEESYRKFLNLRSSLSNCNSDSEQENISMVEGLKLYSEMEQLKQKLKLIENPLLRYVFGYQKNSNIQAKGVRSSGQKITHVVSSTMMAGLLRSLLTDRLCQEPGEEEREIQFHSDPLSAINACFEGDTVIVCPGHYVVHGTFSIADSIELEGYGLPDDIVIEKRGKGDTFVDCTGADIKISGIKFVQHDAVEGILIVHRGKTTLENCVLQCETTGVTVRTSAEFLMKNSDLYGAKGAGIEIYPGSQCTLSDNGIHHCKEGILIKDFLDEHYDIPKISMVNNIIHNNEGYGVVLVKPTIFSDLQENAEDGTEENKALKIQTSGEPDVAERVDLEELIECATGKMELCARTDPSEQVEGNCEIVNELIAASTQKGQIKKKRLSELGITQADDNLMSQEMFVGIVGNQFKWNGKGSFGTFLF
Sequence of UniProt Q96DM3 (Q96DM3 whole entry, looked up): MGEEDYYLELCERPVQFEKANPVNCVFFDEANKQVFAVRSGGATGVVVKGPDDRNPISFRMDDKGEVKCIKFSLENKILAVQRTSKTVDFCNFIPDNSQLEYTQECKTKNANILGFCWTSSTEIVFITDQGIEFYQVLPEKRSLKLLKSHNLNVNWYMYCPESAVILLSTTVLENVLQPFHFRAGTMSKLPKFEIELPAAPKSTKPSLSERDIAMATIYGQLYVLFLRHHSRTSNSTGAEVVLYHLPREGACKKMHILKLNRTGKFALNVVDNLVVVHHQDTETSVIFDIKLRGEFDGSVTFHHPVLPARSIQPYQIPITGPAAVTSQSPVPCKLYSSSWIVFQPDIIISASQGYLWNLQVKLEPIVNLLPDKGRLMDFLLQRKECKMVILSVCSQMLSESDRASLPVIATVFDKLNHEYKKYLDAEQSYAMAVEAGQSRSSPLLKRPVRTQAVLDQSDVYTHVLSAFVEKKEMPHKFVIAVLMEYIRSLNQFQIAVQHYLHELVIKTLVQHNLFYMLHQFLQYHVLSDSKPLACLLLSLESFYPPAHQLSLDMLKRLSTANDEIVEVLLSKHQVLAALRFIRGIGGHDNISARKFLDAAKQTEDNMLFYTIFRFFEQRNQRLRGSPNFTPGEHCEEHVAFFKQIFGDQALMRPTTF
Sequence of UniProt P51812 (P51812 whole entry, looked up): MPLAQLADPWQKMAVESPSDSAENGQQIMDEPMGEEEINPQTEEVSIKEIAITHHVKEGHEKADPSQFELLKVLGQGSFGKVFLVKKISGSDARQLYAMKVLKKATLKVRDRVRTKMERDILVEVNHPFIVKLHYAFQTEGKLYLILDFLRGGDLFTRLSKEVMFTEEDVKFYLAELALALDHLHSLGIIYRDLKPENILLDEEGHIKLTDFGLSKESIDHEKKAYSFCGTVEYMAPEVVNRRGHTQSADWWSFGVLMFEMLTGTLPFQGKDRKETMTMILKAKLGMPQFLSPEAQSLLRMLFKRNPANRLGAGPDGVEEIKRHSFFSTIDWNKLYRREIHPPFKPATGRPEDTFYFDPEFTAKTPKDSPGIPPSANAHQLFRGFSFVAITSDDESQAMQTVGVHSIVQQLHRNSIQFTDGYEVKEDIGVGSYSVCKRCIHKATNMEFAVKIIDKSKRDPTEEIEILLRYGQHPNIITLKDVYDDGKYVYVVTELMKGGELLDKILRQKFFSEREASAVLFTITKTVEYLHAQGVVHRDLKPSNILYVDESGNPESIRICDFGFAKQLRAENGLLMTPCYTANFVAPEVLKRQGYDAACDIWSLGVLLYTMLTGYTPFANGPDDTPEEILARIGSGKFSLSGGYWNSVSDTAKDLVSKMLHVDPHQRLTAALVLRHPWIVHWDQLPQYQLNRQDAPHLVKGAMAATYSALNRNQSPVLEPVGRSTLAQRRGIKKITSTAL
Sequence of UniProt Q9H6H4 (Q9H6H4 whole entry, looked up): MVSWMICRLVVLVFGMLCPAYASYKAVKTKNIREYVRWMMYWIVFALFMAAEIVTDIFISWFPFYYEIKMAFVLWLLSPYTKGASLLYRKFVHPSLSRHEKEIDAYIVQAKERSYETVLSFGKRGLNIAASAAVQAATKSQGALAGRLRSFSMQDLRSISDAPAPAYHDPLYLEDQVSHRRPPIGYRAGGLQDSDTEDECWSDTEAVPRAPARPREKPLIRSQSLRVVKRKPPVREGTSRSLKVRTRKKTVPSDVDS
Sequence of UniProt Q9BQY4 (Q9BQY4 whole entry, looked up): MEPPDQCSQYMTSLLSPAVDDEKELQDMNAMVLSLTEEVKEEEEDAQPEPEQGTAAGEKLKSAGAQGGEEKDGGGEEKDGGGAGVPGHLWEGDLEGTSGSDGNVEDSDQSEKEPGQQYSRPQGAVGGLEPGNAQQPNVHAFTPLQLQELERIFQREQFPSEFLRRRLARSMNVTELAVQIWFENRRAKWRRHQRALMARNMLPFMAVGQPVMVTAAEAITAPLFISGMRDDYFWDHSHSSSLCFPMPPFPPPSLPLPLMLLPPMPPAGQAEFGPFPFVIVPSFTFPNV
Sequence of UniProt O43819 (O43819 whole entry, looked up): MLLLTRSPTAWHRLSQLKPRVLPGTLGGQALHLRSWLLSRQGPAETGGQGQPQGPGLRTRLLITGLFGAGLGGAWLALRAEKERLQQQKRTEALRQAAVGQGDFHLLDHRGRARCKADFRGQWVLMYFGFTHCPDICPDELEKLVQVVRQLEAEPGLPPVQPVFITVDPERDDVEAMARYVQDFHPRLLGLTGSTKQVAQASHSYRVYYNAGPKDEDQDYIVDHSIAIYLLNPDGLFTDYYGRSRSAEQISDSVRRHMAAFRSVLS
Sequence of UniProt Q9NR46 (Q9NR46 whole entry, looked up): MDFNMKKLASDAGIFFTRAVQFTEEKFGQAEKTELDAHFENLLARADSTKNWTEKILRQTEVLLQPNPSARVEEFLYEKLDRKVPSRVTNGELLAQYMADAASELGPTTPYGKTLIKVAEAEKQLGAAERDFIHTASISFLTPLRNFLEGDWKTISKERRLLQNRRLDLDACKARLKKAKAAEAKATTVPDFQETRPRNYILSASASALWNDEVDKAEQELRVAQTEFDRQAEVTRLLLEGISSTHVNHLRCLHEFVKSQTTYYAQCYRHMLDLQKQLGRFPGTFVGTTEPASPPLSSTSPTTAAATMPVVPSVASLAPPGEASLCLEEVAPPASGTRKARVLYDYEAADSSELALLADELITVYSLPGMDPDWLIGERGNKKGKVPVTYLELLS
Sequence of UniProt Q96T51 (Q96T51 whole entry, looked up): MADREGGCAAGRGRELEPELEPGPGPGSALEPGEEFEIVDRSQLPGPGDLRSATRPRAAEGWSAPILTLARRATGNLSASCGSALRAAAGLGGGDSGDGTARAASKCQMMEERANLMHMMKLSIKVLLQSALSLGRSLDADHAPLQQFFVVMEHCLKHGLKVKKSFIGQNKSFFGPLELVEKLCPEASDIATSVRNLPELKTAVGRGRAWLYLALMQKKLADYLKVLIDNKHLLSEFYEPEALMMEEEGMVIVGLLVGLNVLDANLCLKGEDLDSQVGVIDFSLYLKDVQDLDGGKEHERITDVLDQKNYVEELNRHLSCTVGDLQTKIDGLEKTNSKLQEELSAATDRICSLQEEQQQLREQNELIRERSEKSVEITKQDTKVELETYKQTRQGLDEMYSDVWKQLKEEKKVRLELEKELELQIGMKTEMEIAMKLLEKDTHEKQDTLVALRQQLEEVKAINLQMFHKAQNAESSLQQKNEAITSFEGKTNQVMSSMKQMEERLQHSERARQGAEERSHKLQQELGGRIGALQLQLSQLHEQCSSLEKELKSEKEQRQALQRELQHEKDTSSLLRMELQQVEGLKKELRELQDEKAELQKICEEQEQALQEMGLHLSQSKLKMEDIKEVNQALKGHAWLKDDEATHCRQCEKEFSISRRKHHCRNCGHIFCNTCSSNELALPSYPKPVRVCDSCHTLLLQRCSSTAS

**Q.** For RRAGC (UniProt Q9HB90), which log2 fold change is on record?
**A.** Its log2 fold change is 0.021.

**Q.** Which log2 fold change does the source give for RPRD1B (UniProt Q9NQG5) here?
**A.** The log2 fold change was 0.037.

**Q.** Which log2 fold change does the source give for RPS12 (UniProt P25398) here?
**A.** The log2 fold change was 0.055.

**Q.** With REEP4 (UniProt Q9H6H4) as the target, how does the log2 fold change read?
**A.** The log2 fold change was 0.055.

**Q.** With RUFY1 (UniProt Q96T51) as the target, how does the log2 fold change read?
**A.** The log2 fold change was 0.042.

**Q.** RPS6KA3 (UniProt P51812) was tested. Which log2 fold change did it give?
**A.** Its log2 fold change is 0.037.

**Q.** Which log2 fold change does the source give for SLC19A1 (UniProt P41440) here?
**A.** Its log2 fold change is -0.121.

**Q.** With RTN4IP1 (UniProt Q8WWV3) as the target, how does the log2 fold change read?
**A.** The log2 fold change was -0.003.

**Q.** With SCAMP2 (UniProt H3BUB6) as the target, how does the log2 fold change read?
**A.** The log2 fold change was 0.154.

**Q.** How did the log2 fold change turn out when RB1 (UniProt P06400) was run?
**A.** The log2 fold change was 0.037.

**Q.** Which log2 fold change does the source give for RPS3 (UniProt P23396) here?
**A.** The log2 fold change was 0.063.

**Q.** How did the log2 fold change turn out when SGPL1 (UniProt O95470) was run?
**A.** Its log2 fold change is -0.017.

**Q.** With RPS16 (UniProt P62249) as the target, how does the log2 fold change read?
**A.** Its log2 fold change is 0.074.

**Q.** How did the log2 fold change turn out when RHOXF2 (UniProt Q9BQY4) was run?
**A.** Its log2 fold change is 0.062.

**Q.** RMC1 (UniProt Q96DM3) was tested. Which log2 fold change did it give?
**A.** Its log2 fold change is -0.03.

**Q.** Which log2 fold change does the source give for SIRT2 (UniProt Q8IXJ6) here?
**A.** Its log2 fold change is -0.047.

**Q.** How did the log2 fold change turn out when RBM33 (UniProt Q96EV2) was run?
**A.** Its log2 fold change is 0.

**Q.** With SLC12A9 (UniProt Q9BXP2) as the target, how does the log2 fold change read?
**A.** Its log2 fold change is -0.021.

**Q.** With SHCBP1 (UniProt Q8NEM2) as the target, how does the log2 fold change read?
**A.** Its log2 fold change is 0.039.

**Q.** Which log2 fold change does the source give for SCO2 (UniProt O43819) here?
**A.** Its log2 fold change is -0.118.

**Q.** For RAB3IL1 (UniProt Q8TBN0), which log2 fold change is on record?
**A.** Its log2 fold change is 0.005.

**Q.** With RAVER1 (UniProt E9PAU2) as the target, how does the log2 fold change read?
**A.** The log2 fold change was 0.073.

**Q.** With SERINC1 (UniProt Q9NRX5) as the target, how does the log2 fold change read?
**A.** The log2 fold change was 0.022.

**Q.** SH3GLB2 (UniProt Q9NR46) was tested. Which log2 fold change did it give?
**A.** The log2 fold change was 0.034.
